Data on 20 compounds can be found in PubChem BioAssay (Tox21).

Assay [1] in a line: qHTS assay to identify small molecule agonists of the AP-1 signaling pathway - cell viability counter screen (AID 1159525; calls by dose curve; also: nearly all actives have a fitted effect of over 55% in size). The method, boiled down: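 ME-180 AP-1-bla, 2500 cells/well, Opti-MEM + 0.5% dialyzed FBS; overnight 37 °C; cpd 15-pt titration, 5 h 37 °C; CellTiter-Glo 30 min RT; luminescence read; normalised to TOAB and DMSO controls.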
For orientation: Quantitative high-throughput screening tests each substance at several concentrations.

Assay [2] is described as follows: qHTS assay to identify small molecule agonists of the AP-1 signaling pathway (AID 1159526; calls by dose curve; also: % is scaled to controls: 0 for no effect and ±100 for the full control effect).
Assay [3] is described as follows: qHTS assay to identify small molecule agonists of the RXR signaling pathway - cell viability counter screen (AID 1159529). Also: nearly all actives have a fitted effect of over 50% in size. Also: potency is read from the fitted curve at half-maximal effect. As to activity change, negative = cytotoxicity: series mostly up to about 77 µM; % is scaled to controls: 0 for no effect and ±100 for the full control effect. The method, boiled down:
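Luminescence from CellTiter-Glo (30 min, RT) measured viability in the same wells as the beta-lactamase reporter readout. Cells: GeneBLAzer RXR-alpha HEK 293T, 2% charcoal-stripped FBS. Compound exposure 16 hr, 37 C.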

A short description of assay [4]: qHTS assay to identify small molecule antagonists of the retinoid acid receptor (RAR) signaling pathway - cell viability counter screen (AID 1159551). Also: % is scaled to controls: 0 for no effect and ±100 for the full control effect; nearly all actives have a fitted effect of over 35% in size. The method, boiled down:
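Seed C3RL4 cells; next day add compound, then retinol to 1 uM final; incubate 6 h at 37 C; add CellTiter-Glo; read luminescence after 30 min at RT.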

A short description of assay [5]: qHTS assay to identify small molecule antagonists of the estrogen related receptor (ERR) signaling pathway from Tox21 library - cell viability counter screen (AID 1224834). Also: % is scaled to controls: 0 for no effect and ±100 for the full control effect; nearly all actives have a fitted effect of over 30% in size. The method, boiled down:
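CellTiter-Fluor fluorescence measured; ERR cells; 17.5 h compound incubation at 37 C; 30 min reagent step.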

The target in assay [6] is Luciferin 4-monooxygenase (Photinus pyralis) (UniProt P08659). Put plainly: qHTS assay to identify small molecule inhibitors of firefly luciferase (AID 1224835). Also: nearly all actives have a fitted effect of over 25% in size. Also: potency is read from the fitted curve at half-maximal effect. As to activity change, negative = inhibition: series mostly up to about 120 µM; % is scaled to controls: 0 for no effect and ±100 for the full control effect. The method, boiled down: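 Quantitative HTS format; KM concentrations of both substrates. Purified P. pyralis FLuc activity quantified from luminescence images.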
Assay [7] in a line: qHTS assay to identify small molecule agonists of the constitutive androstane receptor (CAR) signaling pathway - cell viability counter screen (AID 1224836). Also: series mostly up to about 92 µM; % is scaled to controls: 0 for no effect and ±100 for the full control effect; nearly all actives have a fitted effect of over 45% in size. Summed up:
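Viability read-out: CellTiter-Fluor fluorescence after 23 h compound exposure at 37 C/5% CO2 in double-stable HepG2-CYP2B6-hCAR cells, with PK11195 present at 0.75 uM final; compounds tested in 15-point titration.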

Assay [8] in a line: qHTS assay to identify small molecule antagonists of the constitutive androstane receptor (CAR) signaling pathway - cell viability counter screen (AID 1224837). Also: series mostly up to about 92 µM; % is scaled to controls: 0 for no effect and ±100 for the full control effect; nearly all actives have a fitted effect of over 45% in size. The method, boiled down: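 Using CellTiter-Fluor, viability is scored in HepG2 cells stably carrying hCAR and a 2.2kb CYP2B6 reporter after 23 hr compound exposure across 15 concentrations, with CITCO present at 50 nM.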

For assay [9], the target named is Nuclear receptor subfamily 1 group I member 3 (Homo sapiens) (UniProt Q14994). The assay is described as follows: qHTS assay to identify small molecule agonists of the constitutive androstane receptor (CAR) signaling pathway (AID 1224839). Also: nearly all actives have a fitted effect of over 15% in size. Also: potency is read from the fitted curve at half-maximal effect. As to activation: series mostly up to about 92 µM; % is scaled to controls: 0 for no effect and ±100 for the full control effect. Summed up:
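Luminescence read-out (ONE-Glo, 30 min, room temperature) from double-stable HepG2-CYP2B6-hCAR cells exposed 24 h to 15-point compound series in presence of 0.75 uM PK11195 final.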

Assay [10] in a line: qHTS assay to identify small molecule antagonists of the retinoic acid receptor (RAR) signaling pathway (AID 1159552; also: nearly all actives have a fitted effect of over 50% in size; also: potency is read from the fitted curve at half-maximal effect). Summed up: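 Luminescence from a RARE luciferase reporter in C3RL4 cells served as read-out. Cells received compounds together with 1 uM final retinol and incubated 6 hr at 37 C before detection reagent was added for 30 min at room temperature.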
For assay [11], the target named is Nuclear receptor subfamily 1 group I member 3 (Homo sapiens) (UniProt Q14994). The assay is described as follows: qHTS assay to identify small molecule antagonists of the constitutive androstane receptor (CAR) signaling pathway (AID 1224838).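 Also: HepG2 cells stably expressing hCAR with CYP2B6 luciferase reporter stimulated by CITCO; nearly all actives have a fitted effect of over 40% in size.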 Also: potency is read from the fitted curve at half-maximal effect. Summed up:
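Reporter luminescence was quantified after 24 h exposure of hCAR/CYP2B6-2.2kb double-stable HepG2 cells to compounds at 15 concentrations in the presence of 50 nM CITCO final.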

Assay [12] addresses Retinoic acid receptor RXR-alpha (Homo sapiens) (UniProt P19793). The assay is described as follows: qHTS assay to identify small molecule agonists of the RXR signaling pathway (AID 1159527; calls by dose curve; also: % is scaled to controls: 0 for no effect and ±100 for the full control effect; nearly all actives have a fitted effect of over 35% in size). Summed up:
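Agonist mode; 9-cis retinoic acid positive control. HEK 293T UAS-bla reporter cells, 2% charcoal-stripped FBS, 16 hr compound exposure at 37 C/5% CO2. LiveBLAzer B/G FRET substrate 2 hr RT; ex 405, em 460/530 nm.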

Molecules are shown by their SMILES. Results filed as inconclusive are left out. Unmarked numbers belong to inactive results. Calls of active or inactive are those of the source. Unless noted, calls follow the shape of the dose curve; as a rule, active = well fitted curve in the direction sought with a large enough effect in the repeat runs; inconclusive = weak or mixed curves; inactive = no such curve, though single readings can be large; an effect the other way counts as inactive or inconclusive.

Sequence of Nuclear receptor subfamily 1 group I member 3 (Homo sapiens) (Q14994 whole entry, looked up): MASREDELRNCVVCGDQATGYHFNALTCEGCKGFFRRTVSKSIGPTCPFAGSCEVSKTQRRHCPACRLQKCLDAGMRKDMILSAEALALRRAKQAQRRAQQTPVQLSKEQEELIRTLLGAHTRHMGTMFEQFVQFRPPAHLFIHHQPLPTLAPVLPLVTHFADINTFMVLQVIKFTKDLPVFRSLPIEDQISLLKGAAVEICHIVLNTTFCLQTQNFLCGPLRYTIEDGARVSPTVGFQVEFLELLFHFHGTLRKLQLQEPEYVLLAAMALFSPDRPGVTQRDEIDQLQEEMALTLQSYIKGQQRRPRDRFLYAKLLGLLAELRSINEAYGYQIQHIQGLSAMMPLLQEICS
Sequence of Luciferin 4-monooxygenase (Photinus pyralis) (P08659 whole entry, looked up): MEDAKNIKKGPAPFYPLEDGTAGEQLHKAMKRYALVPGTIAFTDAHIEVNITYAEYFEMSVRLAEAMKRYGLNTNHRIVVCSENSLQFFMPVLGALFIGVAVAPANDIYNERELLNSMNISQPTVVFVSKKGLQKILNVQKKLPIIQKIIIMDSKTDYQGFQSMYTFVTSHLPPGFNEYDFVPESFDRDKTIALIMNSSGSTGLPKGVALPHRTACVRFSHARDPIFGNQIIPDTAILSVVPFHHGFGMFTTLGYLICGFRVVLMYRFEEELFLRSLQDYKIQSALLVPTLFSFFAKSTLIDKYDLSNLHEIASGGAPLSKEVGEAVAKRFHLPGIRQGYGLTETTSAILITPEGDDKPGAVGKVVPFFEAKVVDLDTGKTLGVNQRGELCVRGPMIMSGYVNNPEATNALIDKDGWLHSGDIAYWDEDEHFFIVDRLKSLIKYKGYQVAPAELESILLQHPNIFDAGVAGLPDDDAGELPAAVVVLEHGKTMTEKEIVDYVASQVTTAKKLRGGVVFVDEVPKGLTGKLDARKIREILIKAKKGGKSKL
Sequence of Retinoic acid receptor RXR-alpha (Homo sapiens) (P19793 whole entry, looked up): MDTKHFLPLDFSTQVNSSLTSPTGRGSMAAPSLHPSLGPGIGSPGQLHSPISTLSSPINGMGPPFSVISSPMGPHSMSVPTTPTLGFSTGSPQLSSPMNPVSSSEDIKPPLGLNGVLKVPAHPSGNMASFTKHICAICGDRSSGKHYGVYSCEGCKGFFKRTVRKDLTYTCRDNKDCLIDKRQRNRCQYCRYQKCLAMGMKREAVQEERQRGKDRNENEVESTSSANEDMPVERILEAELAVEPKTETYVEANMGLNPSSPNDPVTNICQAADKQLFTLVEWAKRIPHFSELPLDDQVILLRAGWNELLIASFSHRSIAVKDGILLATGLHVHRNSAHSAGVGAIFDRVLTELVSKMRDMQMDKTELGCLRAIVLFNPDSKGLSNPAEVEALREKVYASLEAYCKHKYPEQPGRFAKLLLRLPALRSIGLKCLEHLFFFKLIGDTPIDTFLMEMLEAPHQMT

`CSc1nnc(C(C)(C)C)c(=O)[nH]1`: the Potency entry in assay [1], in assay [2], in [3], in assay [4], in assay [5] and in assay [6] was “inactive” in each case. Further, the Potency entry in assay [7], in [8] and in [9] was “inactive” each time.

Take `CCSCC`: the Potency entry in assay [1], in [2], in assay [3], in assay [4], in [5] and in assay [6] was “inactive” in each case. For the same compound, the Potency entry in [7] and in [8] was “inactive” throughout.

Consider `C1CCSC1`, for which the Potency entry in assay [1], in assay [2], in assay [3], in [4], in [10] and in assay [5] was “inactive” each time. Further, the Potency entry in assay [6], in [7] and in [8] was “inactive” each time.

As to `ClC(c1ccccc1)(c1ccccc1)c1ccccc1`, the Potency result in [1], in [2], in [3], in assay [4], in assay [10] and in [6] was “inactive” each time. The Potency result in assay [7] and in assay [8] was “inactive” in each case. Further, the Potency in [9] was 21.7 µM (active).

On to `COc1cc(OC)nc(NC(=O)NS(=O)(=O)Nc2ccccc2C(=O)N(C)C)n1`, for which the Potency result in assay [1], in assay [2], in assay [3], in assay [4], in [5] and in assay [6] was “inactive” in each case. Further, the Potency result in [7], in assay [8] and in assay [9] was “inactive” in each case.

With `CC(C)C(=O)C(C)C`, the Potency result in [1], in assay [2], in [3], in [4], in [10] and in assay [5] was “inactive” in each case. For the same compound, the Potency result in [6], in assay [7], in assay [8], in [11] and in assay [9] was “inactive” in each case.

On to `CCc1cccc(C)c1N(C(=O)C(=O)O)C(C)COC` (stereo not drawn), for which the Potency entry in assay [1], in assay [12], in assay [3], in assay [4], in assay [10] and in [5] was “inactive” each time. The Potency entry in assay [6], in [7], in assay [8], in assay [11] and in assay [9] was “inactive” throughout.

Turning to `CCC(=O)OC/C=C(\C)CCC=C(C)C`, the Potency result in [1], in assay [2], in assay [3], in assay [4], in [5] and in assay [6] was “inactive” throughout. The Potency entry in assay [7] and in [8] was “inactive” each time.

Turning to `COc1cc(C(C)C)ccc1C`, the viability change, negative = cytotoxic in assay [1] was 8.58% [at 15.8 µM]; in [5], 2.54% [at 19 µM]; in [7] it was 2.67% [at 19 µM]. For the same compound, the activation in [12] was -1.52% [at 15.8 µM]; in [9], -0.0502% [at 19 µM]. The activity change, negative = cytotoxicity in [3] is 10.4% [at 15.8 µM]; in assay [4], -0.431% [at 19 µM]; in assay [8], 1.68% [at 19 µM]. Besides, the activity, negative = inhibition in [10] is 191% [at 19 µM]. Also, the activity change, negative = inhibition in [6] is 1.91% [at 23.6 µM].

As to `CCOc1nc(F)cc2nc(S(=O)(=O)Nc3c(Cl)cccc3C(=O)OC)nn12`, the Potency result in assay [1], in [2], in assay [3], in assay [4], in [10] and in assay [5] was “inactive” in each case. The Potency result in assay [7], in assay [8] and in assay [9] was “inactive” throughout.

Take `CCN(CC)c1ccc(C=O)c(O)c1`: the Potency entry in assay [1], in assay [2], in assay [4], in assay [10], in [5] and in [7] was “inactive” each time. The Potency entry in [8] and in assay [11] was “inactive” each time.

Take `CC/C=C\C/C=C\C/C=C\CCCCCCCC(=O)OC`: the Potency result in [1], in assay [2], in assay [4], in [10], in [6] and in [7] was “inactive” throughout. In addition, the Potency entry in [8] is “inactive”.

As for `CC(C)(C)C1=CC(=O)C(C(C)(C)C)=CC1=O`, the Potency result in [1], in [2], in [4], in assay [5], in assay [6] and in assay [7] was “inactive” throughout. Besides, the Potency entry in assay [8] and in assay [11] was “inactive” each time. The Potency in assay [9] is 21.1 µM (active).

In the case of `CCCCCCCCc1ccc(Nc2ccc(CCCCCCCC)cc2)cc1`, the Potency entry in assay [1], in assay [2], in assay [3], in [4], in [10] and in assay [5] was “inactive” throughout. Further, the Potency entry in assay [6], in assay [7], in [8], in assay [11] and in assay [9] was “inactive” throughout.

For `NC(=O)c1ccccc1Cl`, the Potency entry in [1], in assay [2], in [3], in assay [4], in [5] and in [6] was “inactive” throughout. The Potency result in [7], in [8], in assay [11] and in assay [9] was “inactive” throughout.

With `C=C1CC[C@H]2O[C@]2(C)CC[C@@H]2[C@@H]1CC2(C)C`, the Potency result in [1], in assay [2], in [3], in [4], in assay [5] and in assay [6] was “inactive” throughout. Besides, the Potency result in [7], in assay [8], in [11] and in [9] was “inactive” in each case.

Regarding `CCc1cccc(CC)c1`, the Potency result in [1], in assay [2], in assay [3], in assay [4], in assay [10] and in assay [5] was “inactive” each time. Moreover, the Potency entry in [6], in [7] and in assay [8] was “inactive” each time.

Take `CC1(C)[C@H](C(=O)OCc2cccc(Oc3ccccc3)c2)[C@@H]1C=C(Cl)Cl`: the Potency entry in assay [1], in assay [2], in [3], in assay [4], in assay [5] and in assay [6] was “inactive” each time. Besides, the Potency entry in assay [7], in assay [8] and in [9] was “inactive” throughout.

For the compound `Nc1ccc(Oc2cccc(Oc3ccc(N)cc3)c2)cc1`, the Potency entry in [1], in assay [2], in [3], in assay [4], in assay [7] and in assay [8] was “inactive” each time. Moreover, the Potency entry in assay [9] was “inactive”. The results for the Potency in assay [10], in [6] and in assay [11] were 24.3 µM (active), 35.6 µM (active) and 1.37 µM (active), respectively.

With `O=C(Nc1ccc([N+](=O)[O-])cc1)Nc1ccc([N+](=O)[O-])cc1` (tested in a mixture with another compound), the Potency entry in assay [1], in assay [2], in [4], in [6], in assay [7] and in [8] was “inactive” throughout. Moreover, in assay [3], the Potency was 0.848 µM (active).
